Data reported in the supplement of paper PMC10849652.
The full data set covers some 7,900 targets. This sample favours those with a hit. About 0.6% of all pairs of compound and target were hits. A number with no mark means an inactive call.

Key:
Experiment in all cases: log2 fold change, soluble protein after heating vs DMSO (PISA); higher = thermal stabilisation; K562 cells, 10 uM, 30 min; active = over 0.2 and 3.5 SD of the protein, either way, in both replicates (recomputed)
[1] = compound: CS(=O)(=O)c1ccc(-c2cnc(N)c(C(=O)Nc3ccccc3)n2)cc1
How it was run: (§1)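 Aliquots of K562 cells (2×10^6 cells/mL) treated with 10 μM compound for 30 min were heated for 3 min over 48°C-58°C. After pooling and extraction in PBS with 0.5% NP-40 at 4°C, soluble protein from a 21,000xg, 90 min spin was quantified by TMTpro 16plex LC-MS/MS with channel sums equalised. Thermal stability is expressed against control samples, from duplicates, as a log2 fold change.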

crizotinib = compound: C[C@@H](Oc1cc(-c2cnn(C3CCNCC3)c2)cnc1N)c1c(Cl)ccc(F)c1Cl [crizotinib]
How it was run: as §1

[2] = compound: C[C@@H]1COCCN1C2=NC(=NC(=C2)C3(CC3)S(=O)(=O)C)C4=C5C=CNC5=CC=C4
How it was run: as §1

[3] = compound: C[C@H](C1=CC=C(C=C1)C(=O)NC2=C3C=CNC3=NC=C2)N
How it was run: as §1

duvelisib = compound: C[C@H](Nc1ncnc2nc[nH]c12)c1cc2cccc(Cl)c2c(=O)n1-c1ccccc1 [duvelisib]
How it was run: as §1

gandotinib = compound: Cc1cc(Nc2cc(CN3CCOCC3)c3nc(C)c(Cc4ccc(Cl)cc4F)n3n2)n[nH]1 [gandotinib]
How it was run: as §1

tozasertib = compound: Cc1cc(Nc2cc(N3CCN(C)CC3)nc(Sc3ccc(NC(=O)C4CC4)cc3)n2)n[nH]1 [tozasertib]
How it was run: as §1

[4] = compound: Cc1cc(SCc2sc(-c3ccc(C(F)(F)F)cc3)nc2C)ccc1OCC(=O)O
How it was run: as §1

doramapimod = compound: Cc1ccc(-n2nc(C(C)(C)C)cc2NC(=O)Nc2ccc(OCCN3CCOCC3)c3ccccc23)cc1 [doramapimod]
How it was run: as §1

ispinesib = compound: Cc1ccc(C(=O)N(CCCN)[C@@H](c2nc3cc(Cl)ccc3c(=O)n2Cc2ccccc2)C(C)C)cc1 [ispinesib]
How it was run: as §1

UniProt Q14739, sequence (Q14739 whole entry, looked up): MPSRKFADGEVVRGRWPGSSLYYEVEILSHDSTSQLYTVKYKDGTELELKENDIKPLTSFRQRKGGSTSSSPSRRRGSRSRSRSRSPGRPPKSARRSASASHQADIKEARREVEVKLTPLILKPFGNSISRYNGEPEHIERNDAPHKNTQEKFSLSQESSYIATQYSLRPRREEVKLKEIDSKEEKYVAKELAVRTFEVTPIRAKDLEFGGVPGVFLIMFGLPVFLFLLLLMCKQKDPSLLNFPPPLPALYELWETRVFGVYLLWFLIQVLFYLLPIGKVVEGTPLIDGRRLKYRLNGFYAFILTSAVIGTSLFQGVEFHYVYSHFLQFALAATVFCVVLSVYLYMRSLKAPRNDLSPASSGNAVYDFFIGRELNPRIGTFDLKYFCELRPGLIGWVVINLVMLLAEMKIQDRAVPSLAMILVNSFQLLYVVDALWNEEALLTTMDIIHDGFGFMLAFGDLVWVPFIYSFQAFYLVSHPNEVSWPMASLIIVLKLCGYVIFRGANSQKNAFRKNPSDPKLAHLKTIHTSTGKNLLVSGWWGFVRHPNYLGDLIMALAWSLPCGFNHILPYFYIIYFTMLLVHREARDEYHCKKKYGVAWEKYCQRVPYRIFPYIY
UniProt Q12905, sequence (Q12905 whole entry, looked up): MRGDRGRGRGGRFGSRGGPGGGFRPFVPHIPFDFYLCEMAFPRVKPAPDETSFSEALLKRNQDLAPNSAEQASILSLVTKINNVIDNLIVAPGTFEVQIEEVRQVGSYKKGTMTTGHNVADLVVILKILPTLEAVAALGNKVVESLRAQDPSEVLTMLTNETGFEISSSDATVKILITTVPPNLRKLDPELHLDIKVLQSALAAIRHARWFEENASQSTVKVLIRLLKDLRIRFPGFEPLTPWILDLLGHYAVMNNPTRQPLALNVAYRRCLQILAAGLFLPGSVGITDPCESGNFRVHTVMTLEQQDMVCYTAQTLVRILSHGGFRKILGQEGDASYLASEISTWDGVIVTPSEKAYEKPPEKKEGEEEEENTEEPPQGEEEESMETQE
UniProt Q15648, sequence (Q15648 whole entry, looked up): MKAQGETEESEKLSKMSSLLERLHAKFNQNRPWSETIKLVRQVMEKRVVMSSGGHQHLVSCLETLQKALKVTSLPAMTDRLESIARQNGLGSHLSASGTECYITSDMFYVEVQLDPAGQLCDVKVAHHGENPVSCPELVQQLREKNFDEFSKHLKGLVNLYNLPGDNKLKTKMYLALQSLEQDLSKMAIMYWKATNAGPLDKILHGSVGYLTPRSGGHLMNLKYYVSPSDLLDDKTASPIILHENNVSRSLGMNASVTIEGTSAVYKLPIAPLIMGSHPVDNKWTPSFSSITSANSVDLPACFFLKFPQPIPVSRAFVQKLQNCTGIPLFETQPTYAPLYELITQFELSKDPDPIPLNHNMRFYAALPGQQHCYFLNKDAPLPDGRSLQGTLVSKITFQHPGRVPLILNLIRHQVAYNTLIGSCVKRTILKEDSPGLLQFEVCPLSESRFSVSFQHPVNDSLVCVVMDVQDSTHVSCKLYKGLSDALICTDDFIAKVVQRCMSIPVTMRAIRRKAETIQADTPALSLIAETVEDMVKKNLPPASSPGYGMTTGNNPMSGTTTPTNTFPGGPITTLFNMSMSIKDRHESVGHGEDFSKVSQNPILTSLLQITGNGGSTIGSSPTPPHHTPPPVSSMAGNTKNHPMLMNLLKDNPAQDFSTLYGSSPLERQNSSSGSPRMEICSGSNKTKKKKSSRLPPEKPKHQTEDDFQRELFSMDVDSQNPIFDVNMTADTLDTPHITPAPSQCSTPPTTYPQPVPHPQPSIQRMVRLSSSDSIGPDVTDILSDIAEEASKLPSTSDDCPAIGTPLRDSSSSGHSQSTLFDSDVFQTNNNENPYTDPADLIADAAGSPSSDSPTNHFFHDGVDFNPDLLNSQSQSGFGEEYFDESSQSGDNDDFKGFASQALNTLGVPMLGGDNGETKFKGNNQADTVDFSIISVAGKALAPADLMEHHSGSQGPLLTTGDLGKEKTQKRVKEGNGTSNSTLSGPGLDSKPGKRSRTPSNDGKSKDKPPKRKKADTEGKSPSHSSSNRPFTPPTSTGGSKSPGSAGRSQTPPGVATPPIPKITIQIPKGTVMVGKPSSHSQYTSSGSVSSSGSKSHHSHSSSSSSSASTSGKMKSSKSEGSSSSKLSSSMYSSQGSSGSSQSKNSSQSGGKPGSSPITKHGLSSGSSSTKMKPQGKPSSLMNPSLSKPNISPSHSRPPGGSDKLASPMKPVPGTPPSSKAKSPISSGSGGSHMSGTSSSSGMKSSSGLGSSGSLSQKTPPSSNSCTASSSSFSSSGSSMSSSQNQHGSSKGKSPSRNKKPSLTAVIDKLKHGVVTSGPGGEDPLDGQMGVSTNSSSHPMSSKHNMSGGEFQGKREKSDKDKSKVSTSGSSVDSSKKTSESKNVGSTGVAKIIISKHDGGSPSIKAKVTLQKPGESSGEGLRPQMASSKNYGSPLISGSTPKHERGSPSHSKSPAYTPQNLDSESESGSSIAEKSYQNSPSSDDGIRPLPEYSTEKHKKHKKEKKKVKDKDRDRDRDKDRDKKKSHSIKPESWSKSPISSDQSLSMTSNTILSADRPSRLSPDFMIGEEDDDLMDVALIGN
UniProt P49441, sequence (P49441 whole entry, looked up): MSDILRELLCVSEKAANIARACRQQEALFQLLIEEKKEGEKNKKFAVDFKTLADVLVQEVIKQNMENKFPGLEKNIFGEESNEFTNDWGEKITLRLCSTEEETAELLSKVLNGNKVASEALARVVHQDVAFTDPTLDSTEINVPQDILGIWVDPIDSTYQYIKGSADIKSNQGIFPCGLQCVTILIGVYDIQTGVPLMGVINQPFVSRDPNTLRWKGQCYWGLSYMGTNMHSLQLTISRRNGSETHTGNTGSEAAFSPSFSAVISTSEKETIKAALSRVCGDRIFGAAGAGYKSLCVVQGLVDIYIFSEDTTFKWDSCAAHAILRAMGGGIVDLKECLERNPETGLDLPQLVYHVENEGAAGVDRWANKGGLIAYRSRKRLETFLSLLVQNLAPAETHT
UniProt Q16891, sequence (Q16891 whole entry, looked up): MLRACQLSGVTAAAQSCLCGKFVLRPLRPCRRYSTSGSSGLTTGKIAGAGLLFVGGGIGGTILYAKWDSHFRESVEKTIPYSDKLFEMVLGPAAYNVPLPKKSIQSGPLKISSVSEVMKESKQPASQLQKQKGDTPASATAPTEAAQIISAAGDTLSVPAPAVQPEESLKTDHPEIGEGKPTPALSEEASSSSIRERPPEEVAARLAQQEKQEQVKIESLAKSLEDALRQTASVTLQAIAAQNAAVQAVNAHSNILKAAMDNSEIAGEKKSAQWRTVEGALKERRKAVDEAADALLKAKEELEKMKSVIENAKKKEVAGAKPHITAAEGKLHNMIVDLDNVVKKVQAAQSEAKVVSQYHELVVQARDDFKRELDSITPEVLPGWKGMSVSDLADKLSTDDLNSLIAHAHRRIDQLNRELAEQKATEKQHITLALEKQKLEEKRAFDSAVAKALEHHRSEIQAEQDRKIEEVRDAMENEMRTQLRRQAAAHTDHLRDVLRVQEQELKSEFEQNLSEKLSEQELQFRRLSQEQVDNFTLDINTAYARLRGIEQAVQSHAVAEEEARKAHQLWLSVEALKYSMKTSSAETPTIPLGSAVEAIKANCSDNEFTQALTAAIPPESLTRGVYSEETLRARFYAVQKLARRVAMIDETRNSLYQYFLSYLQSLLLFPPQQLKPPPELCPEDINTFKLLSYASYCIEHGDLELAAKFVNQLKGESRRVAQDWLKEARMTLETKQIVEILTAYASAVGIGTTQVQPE
UniProt P17936, sequence (P17936 whole entry, looked up): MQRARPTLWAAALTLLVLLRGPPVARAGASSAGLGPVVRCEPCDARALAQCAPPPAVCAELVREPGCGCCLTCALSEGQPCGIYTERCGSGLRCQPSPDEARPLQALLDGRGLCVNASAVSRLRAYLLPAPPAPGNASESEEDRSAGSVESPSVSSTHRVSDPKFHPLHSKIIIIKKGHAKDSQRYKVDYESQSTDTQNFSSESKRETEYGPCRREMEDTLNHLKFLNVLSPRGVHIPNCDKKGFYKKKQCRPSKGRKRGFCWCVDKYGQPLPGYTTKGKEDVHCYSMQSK
UniProt Q16644, sequence (Q16644 whole entry, looked up): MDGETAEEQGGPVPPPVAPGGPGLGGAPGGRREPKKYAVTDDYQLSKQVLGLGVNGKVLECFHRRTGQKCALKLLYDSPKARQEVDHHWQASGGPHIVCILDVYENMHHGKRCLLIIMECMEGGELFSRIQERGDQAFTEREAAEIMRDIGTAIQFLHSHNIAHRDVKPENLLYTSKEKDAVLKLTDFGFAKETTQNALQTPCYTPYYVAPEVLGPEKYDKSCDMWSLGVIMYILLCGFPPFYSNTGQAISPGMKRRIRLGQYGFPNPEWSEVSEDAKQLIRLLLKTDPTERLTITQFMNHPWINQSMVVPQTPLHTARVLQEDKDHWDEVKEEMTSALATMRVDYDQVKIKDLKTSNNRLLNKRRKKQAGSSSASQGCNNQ
UniProt Q9GZY8, sequence (Q9GZY8 whole entry, looked up): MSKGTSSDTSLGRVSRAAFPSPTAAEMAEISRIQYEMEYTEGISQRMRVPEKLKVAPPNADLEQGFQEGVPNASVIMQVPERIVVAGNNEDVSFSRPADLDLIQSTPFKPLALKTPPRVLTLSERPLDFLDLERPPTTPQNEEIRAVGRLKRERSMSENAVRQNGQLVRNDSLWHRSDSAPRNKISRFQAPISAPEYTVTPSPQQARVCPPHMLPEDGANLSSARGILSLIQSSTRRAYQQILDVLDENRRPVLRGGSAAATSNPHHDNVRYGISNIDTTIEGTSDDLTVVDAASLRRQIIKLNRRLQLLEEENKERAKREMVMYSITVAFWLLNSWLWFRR
UniProt Q8WV07, sequence (Q8WV07 whole entry, looked up): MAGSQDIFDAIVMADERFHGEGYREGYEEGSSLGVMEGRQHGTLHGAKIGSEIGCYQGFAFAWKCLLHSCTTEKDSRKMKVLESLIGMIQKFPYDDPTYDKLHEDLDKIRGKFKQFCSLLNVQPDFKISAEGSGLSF

| Target | log2 fold change [1] | log2 fold change (crizotinib) | log2 fold change [2] | log2 fold change [3] | log2 fold change (duvelisib) | log2 fold change (gandotinib) | log2 fold change (tozasertib) | log2 fold change [4] | log2 fold change (doramapimod) | log2 fold change (ispinesib) |
| --- | --- | --- | --- | --- | --- | --- | --- | --- | --- | --- |
| LIMA1 isoform 4 (UniProt Q9UHB6) | -0.076 | 0.001 | -0.04 | -0.057 | 0.003 | 0.019 | 0.027 | -0.036 | -0.023 | 0.185 |
| MAPKAPK3 (UniProt Q16644) | -0.033 | -0.078 | 0.048 | 0.115 | 0.015 | -0.043 | 0.014 | -0.021 | 0.314 | -0.111 |
| LTO1 (UniProt Q8WV07) | 0.011 | 0.048 | -0.083 | -0.063 | 0.078 | -0.026 | -0.007 | -0.042 | 0.032 | 0.051 |
| KDM5D isoform 3 (UniProt Q9BY66) | -0.004 | 0.038 | -0.005 | -0.054 | 0.057 | -0.051 | 0.212 | 0.125 | 0.108 | 0 |
| MDC1 (UniProt Q14676) | -0.053 | -0.109 | 0.041 | 0.107 | -0.057 | 0.423 | -0.154 | -0.031 | 0.178 | -0.217 |
| LONP2 (UniProt Q86WA8) | -0.004 | 0.072 | 0.026 | 0.113 | -0.017 | 0.017 | 0.073 | -0.094 | 0.073 | 0.092 |
| MAP1LC3B2 (UniProt A6NCE7) | 0.035 | -0.047 | 0.054 | -0.144 | 0.061 | -0.012 | 0.114 | 0.011 | 0.003 | 0.02 |
| MELK (UniProt Q14680) | 0.109 | -0.128 | -0.099 | 0.054 | -0.063 | -0.046 | -0.087 | -0.047 | -0.011 |  |
| LRBA, A0A494BZW2 | 0.013 | -0.053 | 0.114 | 0.104 | -0.057 | 0.041 | -0.055 | -0.004 | 0.036 | -0.182 |
| IGFBP2 (UniProt P18065) | -0.205 | -0.297 | -0.051 | -0.189 | 0.173 | -0.475 | -0.083 | 0.026 | -0.305 | -0.482 |
| MAPKAPK2 (UniProt P49137) | -0.032 | -0.082 | 0.035 | -0.019 | 0.006 | -0.066 | -0.018 | 0.006 | 0.147 | -0.003 |
| IGFBP3 isoform 2 (UniProt P17936) | -0.097 | -0.176 | -0.063 | -0.149 | 0.068 | -0.545 | -0.092 | 0.027 | -0.243 |  |
| MFSD11 (UniProt O43934) | -0.098 | -0.683 (active) | -0.223 | 0.074 | 0.03 | 0.036 | -0.109 | -0.063 | 0.008 |  |
| MAP3K4 isoform 2 (UniProt Q9Y6R4) | 0.012 | -0.256 (active) | 0.042 | -0.017 | 0.02 | -0.054 | 0.026 | 0 | 0.02 | 0.021 |
| LSR (UniProt Q86X29) | 0.08 | 0.043 | 0.009 | -0.025 | 0.061 | -0.012 | -0.044 | -0.031 | 0.04 | 0.027 |
| MAPK9 (UniProt P45984) | 0.006 | -0.042 | 0.054 | -0.068 | 0.023 | -0.018 | -0.013 | -0.041 | 0.145 | 0.01 |
| MFF (UniProt Q9GZY8) | -0.03 | -0.051 | -0.052 | -0.023 | 0.005 | -0.036 | -0.053 | -0.085 | -0.018 | -0.088 |
| MED1 (UniProt Q15648) | 0.011 | 0.014 | 0.043 | 0.04 | -0.044 | -0.025 | -0.031 | -0.05 | 0.11 | -0.078 |
| IWS1 (UniProt Q96ST2) | 0.077 | 0.146 | 0.132 | 0.119 | 0.028 | 0.108 | 0.058 | 0.062 | -0.134 | 0.061 |
| LGALS8 isoform 2 (UniProt O00214) | -0.002 | -0.023 | -0.255 | 0.323 | -0.223 | -0.144 | 0.016 | 0.204 | 0.146 |  |
| MAP2K7 isoform 4 (UniProt O14733) | 0.017 | -0.112 | 0.003 | -0.003 | 0.018 | -0.055 | -0.057 | -0.038 | 0 | -0.051 |
| IMMT isoform 4 (UniProt Q16891) | 0.017 | -0.102 | 0.084 | -0.012 | 0.019 | -0.093 | 0.002 | 0 | -0.014 | -0.202 |
| ILF2 (UniProt Q12905) | -0.168 | -0.164 | -0.153 | 0.206 | -0.126 | 0.07 | -0.024 | 0.022 | 0.063 | 0.038 |
| LNPK (UniProt Q9C0E8) | -0.016 | 0.077 | 0.007 | -0.036 | -0.017 | -0.022 | 0.002 | -0.085 | -0.044 | 0.022 |
| ILKAP (UniProt Q9H0C8) | 0.008 | 0.064 | 0.174 | -0.054 | 0.041 | -0.061 | 0 | 0.085 | -0.055 | 0.05 |
| KPNA6 (UniProt O60684) | -0.01 | -0.11 | -0.011 | 0.138 | 0 | -0.028 | 0.046 | 0.07 | 0.046 | -0.202 |
| LARP7 isoform 3 (UniProt Q4G0J3) | -0.001 | 0.022 | 0.068 | -0.077 | -0.013 | -0.065 | 0.071 | 0.088 | 0.012 | -0.007 |
| INPP1 (UniProt P49441) | 0.041 | -0.016 | -0.012 | -0.028 | 0.011 | -0.084 | 0.018 | -0.043 | -0.018 | 0.052 |
| KTN1 (UniProt Q86UP2) | -0.016 | -0.078 | -0.028 | 0.122 | -0.027 | -0.047 | -0.007 | 0.097 | 0.094 | -0.207 |
| LBR (UniProt Q14739) | 0.025 | 0.152 | 0.016 | -0.031 | -0.014 | -0.359 (active) | -0.026 | 0.017 | -0.02 | -0.08 |
